From PubChem BioAssay AID1851 (National Center for Advancing Translational Sciences (NCATS), 2009)
About 5,100 (32%) of roughly 16,000 compounds were called active. Inconclusive results (about 25%) are left out. Some of the results follow. A number with no mark means an inactive call. The call rests on the fitted dose curve; in most records, active means well fitted curve in the direction sought with a large enough effect; inconclusive means small, poorly fitted or top-dose-only effect, or effect the other way; inactive means no such curve, though single readings can be large or run the other way.
On the % scale 0 is the no-effect control and ±100 the full control effect.

Each molecule was assayed against Cytochrome P450 3A4 (Homo sapiens) (UniProt P08684) (assay: Cytochrome panel assay with activity outcomes). Conditions: recombinant CYP, pro-luciferin dealkylation, luminescence, p450-cyp3a4; series mostly up to 57.1 µM.
Sequence of Cytochrome P450 3A4 (Homo sapiens) (P08684 whole entry, looked up): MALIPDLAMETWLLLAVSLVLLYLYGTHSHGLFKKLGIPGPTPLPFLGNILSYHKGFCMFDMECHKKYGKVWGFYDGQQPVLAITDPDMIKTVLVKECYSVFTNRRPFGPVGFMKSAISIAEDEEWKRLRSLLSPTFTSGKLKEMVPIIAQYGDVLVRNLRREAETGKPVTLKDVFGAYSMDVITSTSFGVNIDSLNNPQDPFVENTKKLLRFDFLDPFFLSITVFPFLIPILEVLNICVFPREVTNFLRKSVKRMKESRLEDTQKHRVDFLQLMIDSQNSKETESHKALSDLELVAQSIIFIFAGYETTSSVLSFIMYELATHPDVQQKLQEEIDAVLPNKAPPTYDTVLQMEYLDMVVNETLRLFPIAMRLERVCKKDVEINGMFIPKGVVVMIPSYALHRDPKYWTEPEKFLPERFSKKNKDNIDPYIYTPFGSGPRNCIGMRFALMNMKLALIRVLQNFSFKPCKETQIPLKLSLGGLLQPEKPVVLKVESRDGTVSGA
`O=C(c1ccncc1)N1CCC2(CCN(Cc3nccs3)CC2)CC1` was tested, and the AC50 was “inactive”.
For `c1ccc2c(N3CCNCC3)nc(-c3ccc4c(c3)OCO4)nc2c1`, the AC50 was 7.94 µM (active).
For `CN(C)Cc1ccccc1-c1cc(NC2CC2)ncn1`, the AC50 was 25.1 µM (active).
In the case of `Cc1cc(C)c2c(N)c3ccccc3nc2n1`, the AC50 is reported as “inactive”.
`Cc1ccc2nc(SCc3nc4c(cnn4-c4ccccc4)c(=O)[nH]3)[nH]c2c1` was tested, and the AC50 was 10 µM (active).
With `COc1ccc(C(=O)N2CCCCC2)cc1S(=O)(=O)Nc1ccccc1` the AC50 was 12.6 µM (active).
For `COc1ccc2c(c1)c(CC(=O)O)c(C)n2C(=O)c1ccc(Cl)cc1`, the AC50 was “inactive”.
With `CCN(CCCc1ccccc1)CCCc1ccccc1` the AC50 was “inactive”.
With `N=C(N)SCCc1ccncc1` the activity, negative = inhibition was 4.88% [at 11.4 µM].
`COc1ccc(CNc2ccnc(-c3ccc4c(c3)OCO4)n2)c(OC)c1` was tested, and the AC50 was 1 µM (active).
With `Cc1nc(NC(=O)c2ccccc2)sc1-c1csc(Nc2cccc(Cl)c2)n1` the AC50 was 10 µM (active).
For `CC(=O)N1CCC2(CC1)CCN(C(=O)Nc1cccc(F)c1)CC2`, the AC50 was “inactive”.
`C[C@@]12CC3CC(N)(C1)C[C@@](C)(C3)C2` was tested, and the AC50 was “inactive”.
In the case of `CCOC(=O)C1=C(C)NC2=C(C(=O)C(C(=O)OCC)C(c3ccc(OC)cc3)C2)C1c1ccccn1` (stereo unspecified), the activity, negative = inhibition is reported as -13.7% [at 2.29 µM].
`CC(=O)NS(=O)(=O)c1ccc(NC(=S)NC(=O)C(C)(C)C)cc1` was tested, and the AC50 was “inactive”.
`COC(=O)[C@@H]1O[C@@H](c2c(OC)c(OC)c(C)c(OC)c2OC)[C@H](C)[C@@H](O)[C@@H]1C` was tested, and the activity, negative = inhibition was -7.25% [at 11.4 µM].
With `CCOC(=O)c1sc(=N)n(-c2ccc(OC)cc2)c1C` the AC50 was 7.08 µM (active).
With `O[C@@H](C1=C/C(=C\c2ccncc2)c2ccccc21)c1ccncc1` the AC50 was 0.794 µM (active).
For `CO[C@@H]1COC(=O)CC=C[C@@H](C)[C@@H]2C=C[C@H](O)[C@@H](COC(=O)[C@H](C)NC(=O)CC=C[C@H]1C)O2`, the activity, negative = inhibition was -23.2% [at 11.4 µM].
With `O=C(c1ccco1)N1CCC2(CCCN(C(c3ccccc3)c3ccccc3)C2)CC1` the AC50 was 12.6 µM (active).
In the case of `COC1(OC)N=C(NC(=O)Nc2ccccc2)C2(C#N)C(c3ccccc3)C12C#N` (stereo unspecified), the AC50 is reported as “inactive”.
In the case of `N#Cc1ccccc1Sc1ccccc1N`, the AC50 is reported as 17.8 µM (active).
For `COc1ccccc1CNC(=O)C/C(C)=N/NC(=O)Cc1ccccc1`, the AC50 was 7.94 µM (active).
`CN(C)c1ccc(-c2ccc3ncnc(NCc4ccccc4)c3c2)cc1` was tested, and the AC50 was 2.51 µM (active).
`Oc1c(Br)cc(Br)cc1CN(Cc1cc(Br)cc(Br)c1O)C1CCCCC1` showed an activity, negative = inhibition of -22.2% [at 11.4 µM].
In the case of `Cn1c(=O)[nH]c(=O)c2c1nc(NCCCO)n2CCCc1ccccc1`, the AC50 is reported as “inactive”.
For `Cc1ccc(C(CC(N)=O)c2ccco2)cc1` (stereo unspecified), the AC50 was “inactive”.
With `O=C(O)c1cc(C(=O)C(=O)c2cc(C(=O)O)c(O)c3ccccc23)c2ccccc2c1O` the activity, negative = inhibition was -22.6% [at 11.4 µM].
For `CSc1nsc(SC)c1NC(=O)Nc1ccccn1`, the AC50 was “inactive”.
Work on `CC(C)Cn1cnc2c(SCc3ccccn3)nc(N)nc21` yielded an activity, negative = inhibition of -22.1% [at 11.4 µM].
`O=C(O)CCC(=O)c1ccc2ccc3cccc4ccc1c2c34` gave an activity, negative = inhibition of -10.9% [at 11.4 µM].
`Cn1c(=O)c(-c2ccc(Cl)cc2)nc2cnc(Nc3ccccc3)nc21` was tested, and the AC50 was “inactive”.
In the case of `O=c1oc2ccccc2cc1-c1csc(NN=C2CCCCC2)n1`, the AC50 is reported as 3.98 µM (active).
`Cc1nc2ccc(S(=O)(=O)NC(CC(C)C)C(=O)O)cc2s1` (stereo unspecified) was tested, and the activity, negative = inhibition was -3.56% [at 2.29 µM].
With `CCCCN1C2=NCCCN2c2ccccc21` the activity, negative = inhibition was 7.3% [at 11.4 µM].
For `COc1ccc(/C(C#N)=C/c2c(-c3ccc(Cl)cc3)nc3c(C)cccn23)cc1`, the AC50 was 2.82 µM (active).
With `COc1ccc(CCNC(=O)c2ccc3c(=O)n(Cc4ccco4)c(=S)[nH]c3c2)cc1OC` the AC50 was 0.631 µM (active).
For `Cc1ccc(NC(=O)C(=O)NCc2ccc(/C=C(/C#N)C(=O)NCc3cccnc3)o2)cc1`, the AC50 was 1.41 µM (active).
For `CCCCCCCCN1C(=O)N(C)C(N(O)C(=O)NC)C1(C)C` (stereo unspecified), the AC50 was 6.31 µM (active).
In the case of `CC(C)=CCc1c2c(c3occ(-c4ccc(O)c(O)c4)c(=O)c3c1O)C=CC(C)(C)O2`, the activity, negative = inhibition is reported as 0.0575% [at 11.4 µM].
`Cc1ccccc1-c1ccc2ncnc(NCc3cccs3)c2c1` was tested, and the AC50 was 3.98 µM (active).
In the case of `NC1(C(=O)O)C[C@H](C(=O)O)[C@H](C(=O)O)C1` (stereo partly specified), the AC50 is reported as “inactive”.
For `CC(C)=CCC/C(C)=C/CO/N=C1/C[C@@H](O)[C@@H](O)[C@@H]2[C@@H]3C(=O)N(Cc4ccccc4)C(=O)[C@H]3CC[C@@H]12`, the activity, negative = inhibition was -7.78% [at 11.4 µM].
With `COc1ccc(NC(=O)C2(c3ccc(NC(=O)c4ccc(C)cc4)cc3)CCCC2)cc1` the AC50 was “inactive”.
`COc1cc2c(C(=O)N3CCN(C)CC3)c(C)n(-c3ccccc3)c2cc1Br` was tested, and the AC50 was 1.12 µM (active).
For `O=C(O)/C=C\C(=O)Nc1ccc2c(c1)C(=O)c1cc(F)ccc1-2`, the AC50 was 3.16 µM (active).
In the case of `COc1ncc2nc(-c3ccc(F)cc3)c(=O)n(C)c2n1`, the AC50 is reported as 20 µM (active).
`Cc1cccc(N2CCN(C(=O)CSCc3c(C)noc3C)CC2)c1C` was tested, and the AC50 was 3.98 µM (active).
In the case of `N[C@@H](Cc1ccc(O)c(O)c1)C(=O)O`, the AC50 is reported as “inactive”.
With `Cc1nnc(C)n1/N=C/c1cccs1` the AC50 was “inactive”.
In the case of `O=C(CSc1nnc(-c2ccco2)n1-c1ccccc1)NCc1ccco1`, the AC50 is reported as 15.8 µM (active).
`NCC[C@H](N)C(=O)O` was tested, and the activity, negative = inhibition was -6.61% [at 11.4 µM].
With `O=C(CSc1nc2ccccc2o1)Nc1nc2ccccc2s1` the activity, negative = inhibition was -7.57% [at 2.29 µM].
With `COc1ccccc1CN1CC2(CCN(S(C)(=O)=O)CC2)C1` the AC50 was “inactive”.
In the case of `CCCN1C(=O)C2(/C(=C(\O)c3ccc4c(c3)OCCO4)C(=O)C(=O)N2CCCOC)c2ccccc21` (stereo unspecified), the AC50 is reported as “inactive”.
In the case of `COC(=O)CNC(=O)/C=C/c1ccc(OC)cc1`, the AC50 is reported as “inactive”.
In the case of `COc1ccc(OC)c2[nH]c(=O)c(CCNC(=O)C3CCCCC3)cc12`, the AC50 is reported as 8.91 µM (active).
For `CCOc1nc(N2CCCCC2)nc(-n2cc(-c3ccccc3)nn2)n1`, the AC50 was 15.8 µM (active).
For `Cc1[nH]n(-c2ccccc2)c(=O)c1CCOC(=O)c1cccc(C(F)(F)F)c1`, the AC50 was 3.16 µM (active).
In the case of `CC(=O)c1c(N2CCC(C(N)=O)CC2)nc(=S)n(-c2ccccc2)c1C`, the activity, negative = inhibition is reported as 28.2% [at 2.29 µM].
With `COc1ccc(Oc2ncc3nc(-c4ccc(F)cc4)c(=O)n(C)c3n2)cc1` the AC50 was 3.98 µM (active).
In the case of `CCOc1ccc(N(CCC#N)S(=O)(=O)c2ccc(OC)cc2)cc1`, the AC50 is reported as 11.2 µM (active).
In the case of `Cc1cc(CNC(=O)[C@H]2C[C@@H]2[C@H](NP(=O)(c2ccccc2)c2ccccc2)c2ccccc2)nn1C`, the AC50 is reported as 2.51 µM (active).
In the case of `Cc1ccc(C(=O)C(OC(=O)COc2ccccc2C)c2ccccc2)cc1` (stereo unspecified), the AC50 is reported as 10 µM (active).
In the case of `Fc1ccc(C(OCCCc2cnc[nH]2)c2ccc(F)cc2)cc1`, the AC50 is reported as 0.794 µM (active).
`O=C(O)[C@@H]1CCCN1Cc1ccc2c(c1)OCO2` was tested, and the activity, negative = inhibition was -11.9% [at 11.4 µM].
For `CC(C)(Oc1ccc(-c2cccc3ccccc23)cc1)C(=O)O`, the activity, negative = inhibition was -6.61% [at 11.4 µM].
In the case of `COCc1nnc(NC(=O)CSc2ccc(C)cc2)s1`, the activity, negative = inhibition is reported as -22.6% [at 11.4 µM].
`Cc1ccc(CS(=O)(=O)CCC(=O)NCCCN2CCCC2)cc1` was tested, and the AC50 was 28.2 µM (active).
`COC(=O)c1c(-c2ccccc2)csc1NC(=O)CSc1ncnc2sc(C)c(C)c12` was tested, and the AC50 was 8.91 µM (active).
With `Clc1ccc(-c2nc3ncccn3c2Nc2ccc3c(c2)OCCO3)cc1` the AC50 was 4.47 µM (active).
`CN(C)CCCN1c2ccccc2Sc2ccc3ccccc3c21` gave an activity, negative = inhibition of -13.6% [at 11.4 µM].
`Cc1cnn(-c2cc(N/N=C/c3ccccc3F)ncn2)c1` showed an activity, negative = inhibition of -16.7% [at 2.29 µM].
For `O=C(N/N=C\c1cn(-c2ccccc2)nc1-c1ccccc1)c1ccc(Br)o1`, the AC50 was 3.98 µM (active).
In the case of `c1ccc2cc(C3=NCCN3)ncc2c1`, the AC50 is reported as “inactive”.
In the case of `CCOC(=O)C(C)(C)[C@H](O)C(C)C`, the activity, negative = inhibition is reported as 2.08% [at 11.4 µM].
`Cc1c(-c2c(C#N)c(N)nc3c2CCCCCC3)cnn1C` was tested, and the AC50 was 7.94 µM (active).
Molecule `C=CCn1c(Cc2c[nH]c3ccccc23)nnc1SCC(=O)NCc1ccccc1` has an activity, negative = inhibition of -3.87% [at 2.29 µM].
`Cc1nn(C(=O)CN2C(=O)c3ccccc3C2=O)c(C)c1Br` was tested, and the AC50 was “inactive”.
`CCCNC(=O)CSc1nc(-c2cccs2)cc(C(F)(F)F)n1` was tested, and the AC50 was 7.08 µM (active).
`S=c1[nH]nc(CCc2ccccc2)n1Cc1ccccc1` was tested, and the AC50 was 7.94 µM (active).
`Cn1c(=O)c2c(nc(Cc3ccccc3)n2CC(=O)O)n(C)c1=O` showed an activity, negative = inhibition of -2.47% [at 11.4 µM].
With `CN(C)/C=C/C(=O)c1ccc(Cl)cc1` the AC50 was “inactive”.
In the case of `CC(C)CN(CC(C)C)S(=O)(=O)N1CCC(C(=O)NCc2ccc(F)cc2)CC1`, the AC50 is reported as 15.8 µM (active).
With `Cc1c(NC(=O)Cn2ccc([N+](=O)[O-])n2)c(=O)n(-c2ccccc2)n1C` the AC50 was “inactive”.
For `CN(C)CCN(Cc1cccs1)c1ccccn1`, the AC50 was “inactive”.
`c1ccc(C2OCC3(CO2)COC(c2ccccc2)OC3)cc1` (stereo unspecified) was tested, and the AC50 was “inactive”.
`O=C(Nc1ccccc1)N1CCC2(CCNCC2)CC1` was tested, and the AC50 was “inactive”.
With `Cc1ccc(OCC(=O)N/N=C\c2c(C)n(C)c3ccccc23)c([N+](=O)[O-])c1` the AC50 was 7.08 µM (active).
In the case of `O=C(NC1CCCc2ccccc21)C1CCN(S(=O)(=O)N2CCCCCC2)CC1` (stereo unspecified), the AC50 is reported as 7.94 µM (active).
`Cc1ccc(/C=C2\OC(=O)c3ccccc32)cc1` was tested, and the AC50 was 12.6 µM (active).
With `CCc1cc2c(nc1CC)CCN(CC/C(C)=N/O[C@@H]1O[C@H](COC(C)=O)[C@H](OC(C)=O)[C@H](OC(C)=O)[C@H]1OC(C)=O)C2` the activity, negative = inhibition was -28.1% [at 11.4 µM].
With `COc1ccc(C=O)cc1COc1ccc(C)cc1[N+](=O)[O-]` the AC50 was “inactive”.
`Cc1cccc(NC(=O)C2(c3ccc([N+](=O)[O-])cc3)CCCC2)c1` was tested, and the activity, negative = inhibition was -2.71% [at 2.29 µM].
With `Cn1c([N+](=O)[O-])cnc1CN1CCN(CCO)CC1` the activity, negative = inhibition was -14.7% [at 11.4 µM].
In the case of `COCCNc1ncnc2ccc(-c3ccccc3OC)cc12`, the AC50 is reported as 15.8 µM (active).
